TWEAK-Fn14 inh = inhibitors of TWEAK-Fn14 interaction signaling; TWEAK-stimulated Fn14 reporter cells, luciferase luminescence, 8 h; hit rate 2% among 360,000; AID 1159606; inhibition, % at 10 µM; in the data active = inhibition above about 50%
EBV LMP1 NFkB = Epstein-Barr LMP1 NF-kappaB reporter inhibition. LMP1-induced NF-kappaB luciferase reporter cells, luminescence. inhibition, % at 12.5 µM. hit rate 0.69% among 350,000; in the data active = inhibition above about 41%;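 also: 0% = neutral control wells and 100% = reference inhibitor control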
LGR2 inh = Drosophila LGR2 receptor signaling inhibition | HEK293 LGR2, CRE-luciferase, bursicon-stimulated, 4 h | AID 720647 | inhibition, % at 9.99 µM | hit rate 0.35% among 380,000;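 active = drop in luminescence signal, shown as inhibition above about 50% in the replicate tests, limit read from the data, passing the limit was not always enough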;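 also: agonist challenge used bursicon conditioned medium at about half maximal strength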
aDG glyco act = increases alpha dystroglycan glycosylation. Pro5-aDG cells, alpha-DG glycosylation AlphaScreen (IIH6); 0% Pro5, 100% B10-LARGE cell signal. hit rate 0.22% among 360,000. activation, % at 10 µM. AID 624168;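 active = activation of at least 8% versus controls, or a plate z-score of at least 8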;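 also: Pro5 are CHO cells carrying HIG-tagged alpha-DG that lacks glycosylation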
TROY signal inh = TROY signaling inhibition; hit rate 0.98% among 360,000; inhibition, % at 10 µM; Q293 LMP1-TROYcd NF-kB luciferase reporter, 4 h; AID 1347056;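 active = compounds whose plate-normalised and pattern-corrected inhibition of the luciferase reporter signal at the single screening dose is 50% or more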
HSP90 refold inh = HSP90 refolding inhibition in rabbit reticulocyte lysate. luciferase refolding luminescence, 3 h. inhibition, % at 5.6 µM. hit rate 0.91% among 290,000. AID 1789;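 active = inhibition above the screen-wide mean plus 3 SD, computed separately per campaign, cut at about 16% in these data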;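 also: 0% = DMSO wells and 100% = 60 µM geldanamycin wells; inhibitors lower the luminescence because luciferase stays unfolded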
aDG conf = confirmation of alpha dystroglycan glycosylation activators; shares compounds with aDG glyco act; Pro5-aDG cells, alpha-DG glycosylation, IIH6 AlphaLISA; scaled to LARGE-overexpressing B10 cells as 100%; activation, % at 10 µM (by protocol); hit rate 17% among 600;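 active = activation of at least 7% in one or more replicates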;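 also: cells exposed to compound for two days before detection; 0% = DMSO-treated Pro5 cells and 100% = DMSO-treated B10-LARGE cells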
Active calls of the source: *; / = not tested or not shown. Sampled rows, rich in hits. Any-hit rate of the full collection: about 2.6%.

SMILES	TWEAK-Fn14 inh	EBV LMP1 NFkB	LGR2 inh	aDG glyco act	TROY signal inh	HSP90 refold inh	aDG conf
COCC1CCN(C(=O)c2cc(COc3ccc4ncccc4c3)on2)CC1	47	5	17	6.7*	29	-1	-1
N#CC(C#N)=Cc1ccc(NC(=O)c2ccc(Br)cc2)cc1	-2	-12	-15	0	-49	-1	/
O=C(O)c1ccc(N/N=C/c2cccc(C(F)(F)F)c2)cc1	0	-31	-104	0	25	0	/
C[C@H](CO)N1C[C@H](C)[C@@H](CN(C)C(=O)C2CCC2)Oc2ncc(C3=CCCC3)cc2C1=O	/	/	14	/	/	/	/
COc1ccc(C(=O)NC(=S)N2CCCCC2)cc1	-1	-3	-14	3.6*	-25	-5	-1
CC(Oc1ccc(Cl)cc1Cl)c1nc(-c2ccc(NC(=O)c3ccncc3)cc2)no1 (configuration not stated)	48	-14	18	4	39	3	/
O=C(NCCc1cn2ccccc2n1)c1cc(COc2ccc3ncccc3c2)on1	66*	12	20	10*	41	3	1
CCN1CCN(CCNC(=O)c2ccc(/C=C3/Sc4ccccc4N(Cc4ccccc4C)C3=O)cc2)CC1	-76	-6	48	1	42	3	/
Cc1nn(C)cc1CNC(=O)COc1ccc(Cl)cc1Cl	6	0	/	15*	18	-3	0
Cc1ccc(NC(=O)c2cncc(Br)c2)c([N+](=O)[O-])c1	-7	-2	-24	45*	-53	1	-1
CCOc1ccc(NC(=O)CSc2nnc(-c3ccccc3)n2N)cc1	7	-11	14	0	-4	-3	/
CN1CCN(C(=O)C[C@@H]2CC[C@H](NC(=O)c3ccc4c(c3)OCO4)[C@@H](CO)O2)CC1	/	/	-11	/	/	/	/
CCCCOc1ccc(C(=O)Nc2cccc(C)n2)cc1	31	-5	/	6.3*	37	11	-1
O=C(NCCS(=O)(=O)NCc1ccccc1)c1ccc2c(c1)OCO2	-2	0	-9	0	-4	/	/
CCCCN(C)CCNC(=S)Nc1ccc2nc(N3CCN(CC)CC3)cc(C)c2c1	-17	-35	6	1	-6	-1	/
Cc1nc(C)c(-c2csc(Nc3cccc(O)c3)n2)s1	-4	-30	-95	1	-26	-6	/
COCCN1CCC(CNCc2cn(-c3cc(C)ccc3C)nc2-c2ccccc2)C1 (configuration not stated)	4	-8	13	7.8*	7	3	8.6*
Clc1ccccc1Nc1nc(NCc2ccccc2)nc2ccsc12	-19	/	-6	6.4*	10	/	0
CC(C)Nc1nc(-c2ccccn2)nc(-c2ccccc2)c1C#N	-13	18	4	8.8*	-4	-2	1
COc1ccc(S(=O)(=O)N(C(C)=O)c2ccc(OC(C)=O)c3ccccc23)cc1[N+](=O)[O-]	19	-3	6	11*	23	-3	2
O=C(CN1CCN(S(=O)(=O)c2ccc(F)cc2)CC1)Nc1ccc(Cl)c(C(F)(F)F)c1	26	-3	/	5.4*	26	-2	1
CO[C@H]1CN(C)C(=O)c2ccc(NC(=O)C3CCCC3)cc2OC[C@@H](C)N(C(C)=O)C[C@@H]1C	/	/	4	/	/	/	/
C[C@H]1CN([C@@H](C)CO)C(=O)c2cccc(NC(=O)CCCCCC(=O)Nc3ccccc3N)c2O[C@H]1CN(C)C(=O)Nc1ccc(C(F)(F)F)cc1	/	/	3	/	/	/	/
CCCC#Cc1cnc2c(c1)C(=O)N([C@H](C)CO)C[C@@H](C)[C@@H](CN(C)C(=O)c1ccccc1)O2	/	/	21	/	/	/	/
CN(C)C(=O)c1cccc(-c2ccc3c(c2)[C@@H]2[C@@H](CCN2C(=O)C2CCOCC2)[C@H](CO)N3)c1	/	/	-8	/	/	/	/
SMILES	TWEAK-Fn14 inh	EBV LMP1 NFkB	LGR2 inh	aDG glyco act	TROY signal inh	HSP90 refold inh	aDG conf
CC(C)Oc1cc(F)ccc1-c1cc(C(=O)Nc2ccc(C(C)C)cc2)[nH]n1	-12	/	10	12*	28	/	0
CCNC(=O)/N=C1/NC(=O)C(C(C)C)O1 (configuration not stated)	-5	-6	/	22*	16	1	-1
O=S(=O)(Nc1cccc2ccccc12)c1cccs1	-7	-7	-8	0	0	-3	/
Cc1noc(/C=C/N(C)C)c1S(=O)(=O)N1CCC(C(=O)Nc2ccc(Cl)cc2)CC1	2	-8	2	8.6*	-7	3	2
O=C(Nc1ccccc1)Nc1ccc2c(c1)[C@@H]1C[C@H](CC(=O)N3CCOCC3)O[C@@H](CO)[C@@H]1O2	/	/	-1	/	/	/	/
Cc1nnc(NC(=O)C2CC(=O)N(c3ccc4c(c3)OCCO4)C2)s1 (configuration not stated)	26	-3	1	0	2	/	/
CC(C)CC#Cc1ccc2c(c1)O[C@@H](CN(C)C(=O)c1cccnc1)[C@@H](C)CN([C@H](C)CO)S2(=O)=O	/	/	-6	/	/	/	/
O=C1C(Cl)=C(NCc2ccco2)C(=O)c2ccccc21	26	-6	-67	11*	-30	/	10*
CC(Oc1ccc(Br)cc1)c1nc2c3ccccc3nc(=S)n2[nH]1 (configuration not stated)	-38	7	-2	0	48	-6	/
Cc1ccc(S(=O)(=O)Nc2ccc3c(c2)C(=O)N([C@H](C)CO)C[C@H](C)[C@@H](CN(C)CC2CC2)OCCCC[C@@H](C)O3)cc1	/	/	-9	/	/	/	/
C[C@H](CO)N1C[C@H](C)[C@@H](CN(C)C(=O)c2ccccc2)OCCCC[C@H](C)Oc2ccc(NC(=O)NC3CCCCC3)cc2C1=O	/	/	-11	/	/	/	/
O=C(c1ccc([N+](=O)[O-])o1)N1CCN(c2nc3ccc(F)cc3s2)CC1	1	-12	3	5.1*	10	/	1
CNc1nc(NCc2ccccc2)c2ccccc2n1	-33	-37	24	1	15	-2	/
C[C@H](CO)N1C[C@H](C)[C@H](CN(C)S(=O)(=O)c2ccccc2)Oc2ccc(NC(=O)CCC(F)(F)F)cc2C1=O	/	/	-13	/	/	/	/
CN(C)S(=O)(=O)c1cccc(NC(=O)c2ccc(COc3ccccc3)cc2)c1	90*	16	8	3.1*	58*	3	1
COCCCN=C1NN=C(c2cc(C)n(Cc3ccco3)c2C)CS1	10	8	-30	0	2	5	/

From PubChem BioAssay
